The source of these data is PubChem BioAssay (EPA / NIEHS).

Inconclusive results are not listed. Activity calls are given as the source filed them. The calls were made as follows: active = hit-call score of the fitted dose curve at least 0.9, where 1 is the maximum; inconclusive = response in the unintended direction; inactive = score below 0.9.

This assay deals with Peroxisome proliferator-activated receptor gamma (Homo sapiens) (UniProt P37231). Description: ATG_PPARg_TRANS: Attagene TRANS-FACTORIAL HepG2 Assay for human Peroxisome Proliferator-activated Receptor-gamma (PPARg) (AID 2283007). The essentials: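 A TRANS-format multiplexed reporter assay measures activity of an exogenous chimeric NR-Gal4 protein in HepG2 cells. After 24 h of chemical exposure, reporter transcripts are amplified, fluorescently labelled and sized by capillary electrophoresis, with gain of signal scored against DMSO.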
Peroxisome proliferator-activated receptor gamma (Homo sapiens), sequence (P37231 whole entry, looked up, the tested form may be a part): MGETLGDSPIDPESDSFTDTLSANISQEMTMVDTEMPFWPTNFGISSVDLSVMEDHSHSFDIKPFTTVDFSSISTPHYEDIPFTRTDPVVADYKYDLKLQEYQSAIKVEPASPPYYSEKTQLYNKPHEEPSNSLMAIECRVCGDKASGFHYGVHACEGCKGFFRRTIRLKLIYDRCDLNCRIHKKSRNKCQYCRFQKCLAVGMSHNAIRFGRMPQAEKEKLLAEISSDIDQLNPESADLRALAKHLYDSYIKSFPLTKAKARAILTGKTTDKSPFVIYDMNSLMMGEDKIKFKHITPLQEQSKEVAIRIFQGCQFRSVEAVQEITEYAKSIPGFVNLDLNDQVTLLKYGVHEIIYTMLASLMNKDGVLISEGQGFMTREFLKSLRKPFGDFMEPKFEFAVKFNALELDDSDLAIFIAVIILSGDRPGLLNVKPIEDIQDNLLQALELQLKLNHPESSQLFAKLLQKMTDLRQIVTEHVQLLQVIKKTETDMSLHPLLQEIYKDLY
As for `CCCCC(CC)CCC(CC(C)C)OS(=O)(=O)O` (centres undefined), the AC50 was 36.6 µM (active).

For the molecule `c1cc(N(CC2CO2)CC2CO2)ccc1OCC1CO1` (centres undefined), the molecule was called inactive.

Consider `O=C(O)CCCCCCCCCC(=O)O`, for which the result was inactive.

On to `CC(C)(C)C(=O)C=Cc1ccc(Cl)cc1`, for which the AC50 is 26.6 µM (active).

Regarding `CC(=O)OCc1ccco1`, the call was inactive.

Regarding `Clc1nc2ccccc2s1`, the molecule was classed as inactive.

With `CCOC(=O)c1ccc(N(C)C)cc1`, the molecule was classed as inactive.

As for `CCCCCC/C=C/C=O`, the AC50 was 20.8 µM (active).

Take `FC(F)(F)C(=NOCC1OCCO1)c1ccc(Cl)cc1`: the result was inactive.

Regarding `Cc1ccc(N/N=c2\c(=O)cc/c(=N/Nc3ccc(S(=O)(=O)O)cc3)c2=O)c(C)c1`, the molecule was classed as inactive.

On to `CCCCCc1ccc(Cl)cc1`, for which the molecule was classed as inactive.

For `CNC(=S)N(C)C`, the outcome was inactive.

Consider `C[Si](C)(CCCN)O[Si](C)(C)CCCN`, for which the molecule was classed as inactive.

With `CC1=NN(c2cc(S(=O)(=O)O)ccc2Cl)C(=O)C1N=Nc1ccccc1` (centres undefined), the call was inactive.

With `CC(C)(C)c1ccc(OC(=O)c2ccccc2O)cc1`, the result was inactive.

For `CCCCCCCCCCCCCOP(=O)(O)O`, the AC50 was 16.4 µM (active).

Turning to `CCCCCCCCCCOC(C)=O`, the call was inactive.

In the case of `Cc1ccc2oc(=O)ccc2c1`, the outcome was inactive.

Regarding `C=CC(=O)OCCC(=O)O`, the result was inactive.

On to `CCCCCCCCCCc1ccccc1`, for which the outcome was inactive.

For the molecule `COc1c2ccoc2cc2oc(=O)ccc12`, the call was inactive.

Consider `COc1ccc([C@@H]2CC(=O)c3c(O)cc(O[C@@H]4O[C@H](CO[C@@H]5O[C@@H](C)[C@H](O)[C@@H](O)[C@H]5O)[C@@H](O)[C@H](O)[C@H]4O)cc3O2)cc1OC`, for which the call was inactive.

As to `O=C(C=Cc1ccccc1)OCc1ccccc1`, the AC50 is 0.162 µM (active).

With `O=C1CC2CC1C1CCCC21` (centres undefined), the outcome was inactive.

As for `Cc1ccc([N+](=O)[O-])cc1S(=O)(=O)O`, the result was inactive.

For `CC(C)(C)c1ccc(N)cc1`, the call was inactive.

As to `CC(C)c1ccc2cc(C(C)C)ccc2c1`, the outcome was inactive.

Turning to `CCCCCCC1(C)CCC(=O)O1` (centres undefined), the molecule was classed as inactive.

`COc1cc(NC(=O)CC(C)=O)c(OC)cc1Cl`: the outcome was inactive.

Turning to `CC1=CC[C@H](C(C)C)C=C1`, the AC50 is 27.9 µM (active).

Turning to `CCN(CC)c1ccc(C(=O)c2ccccc2C(=O)O)c(O)c1`, the AC50 is 30 µM (active).

`CC1=Nc2ccc3ccccc3c2C1(C)C`: the AC50 is 40.5 µM (active).

Turning to `O=C1c2ccccc2C(=O)C1c1nc2ccccc2c(Br)c1O`, the AC50 is 11.5 µM (active).

As for `C=C(C)C(=O)OCCO`, the molecule was classed as inactive.

`SCCc1cnccn1`: the molecule was classed as inactive.

As to `Cc1cccc(C(=O)O)c1`, the call was inactive.

Regarding `CCCCCCCCCCC=CC#N`, the AC50 is 28.2 µM (active).

With `C[C@]12CCC(=O)C=C1CC[C@@H]1[C@@H]2C(=O)C[C@@]2(C)[C@H]1CC[C@]2(O)C(=O)CO`, the molecule was called inactive.

Consider `COC(=O)c1ccc2cc(C(=O)OC)ccc2c1`, for which the AC50 is 26.3 µM (active).

A word on the AC50: it is the midpoint of the concentration-response curve, whichever way the signal moves.
